# This is part of a sample that, as a whole, favours compounds with a hit. Of some 83,000 tested, about 20% had one in any assay.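 Step 1: grow cells in 96-well plates. Step 2: add test compound at a single concentration. Step 3: incubate 48 h. Step 4: record percent growth.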 A number with no mark means an inactive call. The source made the active and inactive calls. The calls were made as follows: active = growth percent below 10; inactive = the rest.
# Assays:
# Assay in all cases: NCI-60 one-dose screen, 48 h (100 = growth as untreated, 0 = no growth, -100 = all killed)
# Conditions in all cases: 10 µM unless noted
# [1] = test system: NCI-H23 lung
# [2] = test system: NCI-H226 lung
# [3] = test system: NCI-H322M lung
# [4] = test system: HOP-62 NSCLC
# [5] = test system: NCI-H460 lung
# [6] = test system: HOP-92 NSCLC
# [7] = test system: NCI-H522 lung
# [8] = test system: A549/ATCC NSCLC
# [9] = test system: 786-0 renal
# [10] = test system: COLO 205 colon
# [11] = test system: DU-145 prostate
# [12] = test system: K-562 leukemia
# [13] = test system: MALME-3M melanoma
# [14] = test system: MDA-MB-231 breast
# [15] = test system: RXF 393 renal
# [16] = test system: SF-268 CNS
# [17] = test system: SF-295 CNS
# [18] = test system: UACC-257 melanoma
# [19] = test system: M14 melanoma
# [20] = test system: SF-539 CNS
Structure (SMILES),growth [1],growth [2],growth [3],growth [4],growth [5],growth [6],growth [7],growth [8],growth [9],growth [10],growth [11],growth [12],growth [13],growth [14],growth [15],growth [16],growth [17],growth [18],growth [19],growth [20] [%]
C[C@@]1(N2C(=O)OC[C@@H]2c2ccccc2)C(=O)N([C@H](CC(=O)N2CCC(N3CCCCC3)CC2)C(=O)NCc2cccc(C(F)(F)F)c2)[C@@H]1/C=C/c1ccccc1,78.8%,89.6%,72.8%,84.7%,2.37% (active),64.4%,-9.84% (active),54.6%,70%,-67.1% (active),63.5%,-40.6% (active),-69.5% (active),31%,61%,63.2%,100%,-72.1% (active),-54.3% (active),–
O=C(/C=C\c1cccc([N+](=O)[O-])c1)c1ccccc1,81.3%,70.3%,96.1%,90.8%,87.7%,-27% (active),-5.55% (active),92.9%,13.2%,-71% (active),59%,180%,36.6%,104%,14.9%,25.8%,89.9%,–,26.8%,85.4
COc1cnc2c(c1)C(=O)c1c-2n(CCCN2CCCC2)c(=O)c2cc([N+](=O)[O-])ccc12,-7.75% (active),-79.4% (active),-11.9% (active),-16.8% (active),-60.1% (active),16.4%,-31% (active),-44.8% (active),-90.9% (active),2.24% (active),3.15% (active),-12.1% (active),-20.2% (active),-49.1% (active),-88.7% (active),17.1%,-6.13% (active),-8.07% (active),0.878% (active),–
O=C(C[C@@H](C(=O)NCc1cccc(C(F)(F)F)c1)N1C(=O)[C@@H](N2C(=O)OC[C@@H]2c2ccccc2)[C@H]1/C=C/c1ccccc1)NC1CCN(Cc2ccccc2)CC1,36.2%,88.6%,73.1%,72.7%,13.1%,76.7%,33.8%,53.5%,76.3%,45.7%,67.2%,-51% (active),-17.1% (active),64.3%,74.4%,57.9%,102%,77.4%,83.2%,–
COc1ccc2nc3cc(Cl)ccc3c(N3CCN(c4nccc(NCc5ccccc5)n4)CC3)c2c1,73.2%,96.4%,89.4%,35.9%,89.9%,69.1%,-0.14% (active),78.3%,79%,82.1%,78.7%,33%,113%,67.5%,42.2%,72.3%,81.6%,88%,96.3%,–
CC/C(Cc1ccccc1)=C(/c1ccc(O)cc1)c1ccc(OCCN2CCCC2)cc1,8.75% (active),71.2%,-18% (active),-22.3% (active),-90.5% (active),-12.8% (active),-54.3% (active),-59.1% (active),-83.6% (active),-71.8% (active),-18.6% (active),-10.1% (active),-72.5% (active),-60.8% (active),-65% (active),9.94% (active),-63.1% (active),-65.8% (active),-70.5% (active),–
COc1ccc(C(=O)c2sc3nc4c(c(C(F)(F)F)c3c2N)CN(C(C)=O)CC4)cc1OC,90.5%,78.2%,93.1%,87%,95.8%,-0.986% (active),78.5%,91%,91.9%,92.4%,104%,78.2%,88%,63.8%,74.7%,85%,86.2%,99.2%,100%,–
C=C1CCC2C3(C)COC(c4ccccc4Br)OC3CCC2(C)C1C/C=C1/C(=O)OCC1OC(C)=O (configuration not stated),-47.7% (active),-58.3% (active),21.7%,11.5%,1.8% (active),1.59% (active),-52.7% (active),22.7%,-72.8% (active),-76.7% (active),21.4%,-43% (active),-44.6% (active),-37.1% (active),-57.2% (active),-13.4% (active),27.6%,-41.6% (active),-36.7% (active),–
COc1cnc2c(c1)C(=O)c1c-2n(CCCN2CCN(C)CC2)c(=O)c2cc([N+](=O)[O-])ccc12,-46.4% (active),79.3%,-56.9% (active),-61.3% (active),-74.5% (active),-57.7% (active),-37.6% (active),-78.9% (active),-87.1% (active),-5.87% (active),-42.5% (active),-50.8% (active),-72.9% (active),-72.3% (active),84.2%,-60.7% (active),-80.8% (active),-37.6% (active),-85.2% (active),–
Clc1ccc(-c2nnc(COc3ccccc3Cl)o2)cc1,80.6%,93.8%,76.9%,61.3%,82.9%,49.2%,70.9%,58.3%,23.3%,90.8%,95.6%,74.7%,72.4%,67.4%,46.9%,75.5%,89.8%,80.6%,76.4%,–
COc1ccc2nc3cc(Cl)ccc3c(N3CCN(c4nccc(Nc5ccccc5)n4)CC3)c2c1,69.8%,95.4%,88.3%,79.2%,67.4%,67%,7.15% (active),65.1%,59.1%,89.8%,75.2%,41.5%,110%,70.2%,35%,61.3%,78.3%,82.2%,60.8%,–
Cn1c(=O)c2[nH]c(C(O)C(O)C(O)C(O)CO)nc2n(C)c1=O (configuration not stated),100%,95.1%,93.7%,96%,107%,109%,86.7%,88.7%,107%,103%,109%,95.1%,97%,101%,115%,106%,103%,93.6%,105%,–
NCc1cn2cc(Cl)sc2n1,107%,101%,90.3%,112%,103%,101%,95.5%,92.9%,106%,114%,114%,95%,103%,112%,98.9%,111%,102%,105%,108%,–
